Laboratory results published in PubChem BioAssay (NCI).
About 79,000 compounds went through this panel and 15% of them were active in at least one assay; those are over-represented in the sample as a whole. No stated cut-off is given here; in the data, active means growth inhibition above about 70%; inactive means the rest.

Experiments:
[1] = NCI Yeast Anticancer Drug Screen. Data for the rad50 strain (AID 155);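 further: 0% = growth of vehicle-only cultures of the same strain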; settings: S. cerevisiae rad50 strain growth inhibition, hits give high values; at 50.0 µM unless noted
Procedure, shortened: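 Inhibition values express reduced yeast growth in compound-treated cultures relative to vehicle-treated controls.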

[2] = NCI Yeast Anticancer Drug Screen. Data for the mec2-1 strain (AID 157); settings: S. cerevisiae mec2-1 strain, hits give high values; at 50.0 µM unless noted
Procedure, shortened: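 Compounds were applied to mec2-1 yeast cells. Their growth was then compared with that of vehicle-treated cultures to give growth inhibition.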

[3] = NCI Yeast Anticancer Drug Screen. Data for the sgs1 mgt1 strain (AID 161);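 further: 0% = growth of cultures given vehicle only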; settings: S. cerevisiae sgs1 mgt1 strain, hits give high values; at 50.0 µM unless noted
Procedure, shortened: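 Yeast cells carrying a defined DNA-repair defect were exposed to test compounds. Growth inhibition was measured relative to vehicle-treated controls.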

[4] = NCI Yeast Anticancer Drug Screen. Data for the cln2 rad14 strain (AID 165);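 further: 0% = growth equal to vehicle treated cultures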; settings: S. cerevisiae cln2 rad14 strain, hits give high values; at 50.0 µM unless noted
Procedure, shortened: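 Strain: cln2 rad14 yeast, altered in cell cycle control and DNA damage repair. Read-out: growth inhibition vs vehicle.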

[5] = NCI Yeast Anticancer Drug Screen. Data for the bub3 strain (AID 167); settings: S. cerevisiae bub3 mutant strain, hits give high values; at 50.0 µM unless noted
Procedure, shortened: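 Steps: expose the mutant yeast strain to compound; grow alongside vehicle-treated cultures; measure growth; express inhibition against the vehicle cultures.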

[6] = NCI Yeast Anticancer Drug Screen. Data for the mlh1 rad18 strain (AID 175); settings: S. cerevisiae mlh1 rad18 strain growth inhibition, hits give high values; at 50.0 µM unless noted
Procedure, shortened: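 A repair-deficient yeast strain is exposed to test compound, and growth is scored relative to vehicle-treated controls.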

Measured: growth inhibition

O=C1CCCCC(=O)Nc2ccccc2N1
inactive: [1] -22.2% | [2] -15.8% | [3] -6.85% | [4] 0.9% | [5] -4.9% | [6] -20.8%

CCCCCCCC(=O)C1C(=O)OC(C)(C)OC1=O
inactive: [1] 9.65% | [2] -6.45% | [3] -7.85% | [4] 9.65% | [5] -0.5% | [6] -7.15%

COc1ccc(C(=O)NNC(=O)c2cccc3ccccc23)cc1
inactive: [1] 21.8% | [2] -9.75% | [3] 9.7% | [4] 5.8% | [5] 16.6% | [6] -3.6%

CC(=O)c1ccc([N+](=O)[O-])[nH]1
inactive: [1] -16.4% | [2] 23.1% | [3] -32.9% | [4] -3.8% | [5] -3.95% | [6] -5.1%
